# Compound activity from PubChem BioAssay.
# Hits are enriched below; roughly 1.2% of the tested compounds scored in any of these assays.
# Luc counter – Counterscreen for Luciferase (Kinase-Glo TM) Inhibition. Kinase-Glo luciferase, ATP luminescence, 8 min. Potency, µM (top dose mostly 38.3 µM), inactives show at the top dose activity change, negative = inhibition, hits mostly inhibitors. 200,000 compounds, 0.28% hits. AID 1379, 2008; active means well fitted inhibition curve with a large enough effect; inconclusive means small, poorly fitted or top-dose-only effect; further: potency means the concentration at half of the fitted maximal effect; nearly all actives have a fitted effect of over 60% in size
#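 Recombinant Kinase-Glo luciferase, 10 uM ATP (linear range), luciferin; imidazole pH 7.2 / KCl / MgCl2 / Tween / BSA buffer; 8 min RT; luminescence.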
# KCNH2 WT inh – qHTS for Inhibitors of KCHN2 3.1: Wildtype qHTS. Voltage-gated inwardly rectifying potassium channel KCNH2 (Homo sapiens), Q12809. U2OS, BacMam KCNH2, thallium flux FluxOr; stronger effect = lower value. activity change, % at 1.84 µM. 340,000 compounds, 0.37% hits. AID 720551, 2013;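 active means maximum activity change below -70%; inconclusive means maximum activity change between -70% and -50%; inactive means maximum activity change above -50%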
# Target sequence (Q12809 whole entry, looked up): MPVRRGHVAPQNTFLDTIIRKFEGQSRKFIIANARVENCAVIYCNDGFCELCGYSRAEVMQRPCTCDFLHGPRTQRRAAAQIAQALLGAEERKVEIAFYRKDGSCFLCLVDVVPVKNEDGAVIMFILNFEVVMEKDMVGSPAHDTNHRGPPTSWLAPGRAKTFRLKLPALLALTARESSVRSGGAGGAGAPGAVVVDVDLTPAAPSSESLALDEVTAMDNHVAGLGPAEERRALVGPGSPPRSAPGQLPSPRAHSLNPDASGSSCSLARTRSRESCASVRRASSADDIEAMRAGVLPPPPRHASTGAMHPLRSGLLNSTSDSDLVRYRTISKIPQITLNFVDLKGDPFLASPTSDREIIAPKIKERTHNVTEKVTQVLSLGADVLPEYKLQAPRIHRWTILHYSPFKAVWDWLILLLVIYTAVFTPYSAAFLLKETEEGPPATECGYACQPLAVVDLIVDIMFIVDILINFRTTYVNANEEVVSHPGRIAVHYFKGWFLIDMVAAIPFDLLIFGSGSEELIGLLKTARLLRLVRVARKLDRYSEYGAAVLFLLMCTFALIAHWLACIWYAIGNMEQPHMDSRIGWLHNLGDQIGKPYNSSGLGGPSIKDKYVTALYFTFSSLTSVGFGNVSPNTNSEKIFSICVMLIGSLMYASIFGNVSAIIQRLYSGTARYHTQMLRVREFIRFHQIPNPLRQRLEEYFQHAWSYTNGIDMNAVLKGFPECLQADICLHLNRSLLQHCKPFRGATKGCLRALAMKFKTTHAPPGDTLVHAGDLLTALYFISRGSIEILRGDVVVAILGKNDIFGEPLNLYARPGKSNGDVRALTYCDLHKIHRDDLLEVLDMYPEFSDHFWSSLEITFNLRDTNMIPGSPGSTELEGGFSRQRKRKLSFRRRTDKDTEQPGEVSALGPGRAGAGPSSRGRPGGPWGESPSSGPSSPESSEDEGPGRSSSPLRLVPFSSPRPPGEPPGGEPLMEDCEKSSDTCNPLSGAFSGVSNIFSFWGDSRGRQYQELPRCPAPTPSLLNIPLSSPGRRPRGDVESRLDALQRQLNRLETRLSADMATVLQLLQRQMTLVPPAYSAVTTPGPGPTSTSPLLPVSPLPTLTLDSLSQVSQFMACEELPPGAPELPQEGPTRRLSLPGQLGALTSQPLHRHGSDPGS
#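 U2OS cells transduced with wild-type KCNH2 virus are loaded with FluxOr dye for 45 min, and thallium flux is measured in kinetic reads before and after stimulation buffer. Rate constants are normalized to DMSO controls.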
# KCNH2 3.1 block – qHTS for Inhibitors of KCHN2 3.1: Mutant qHTS | 340,000 compounds, 0.95% hits | U2OS KCNH2 3.1, thallium flux FluxOr; stronger effect = lower value | activity change, % (tested at about 1.8 µM);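 active means maximum activity change below -70%; inconclusive means maximum activity change from -70% to -50%; inactive means maximum activity change above -50%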;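 further: thallium influx rate constant from kinetic fluorescence after stimulation buffer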
#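 Virally transduced U2OS (3.1 isoform, 4 h infection in dark at RT) → overnight 37 C → FluxOr + Red40 in HBSS/HEPES, 45 min → stimulation buffer, 2 min kinetic read → rate constant vs DMSO controls.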
# Numbers without * were called inactive; i = inactive; ? = inconclusive; . = no result shown; [ ] = remark or other dose. On the % scale 0 is the no-effect control and ±100 the full control effect.
SMILES,Luc counter,KCNH2 WT inh,KCNH2 3.1 block
COc1cc(/C=C2\SC(c3ccc(C)cc3)=NC2=O)cc(OC)c1O,-26%,8,8
CN(C)c1ccc(CNC(=O)[C@@]2(C)C=C[C@@H](Cc3ccccc3)N2C)cc1,-5%,.,.
O=C(Nc1ccc(C(=O)NN2C(=O)c3ccccc3C2=O)cc1)c1ccccc1,.,14,5
COc1ccc(C(=O)N(C)c2ccccc2C(=O)NCCc2ccccc2)cc1,.,21,12
Cc1ccc(C)c(NC(=O)C(OC(=O)c2ccc(NC(=O)CC#N)cc2)c2ccccc2)c1 (configuration not stated),.,0,-71*
CC(C)NC(=O)NC(=O)CN1C(=O)NC2(CCc3ccccc3C2)C1=O (configuration not stated),.,4,20
CCCn1c(N/N=C(C)\C=C\c2ccccc2)nc2c1c(=O)[nH]c(=O)n2C,-2%,.,.
COc1cc(CN2CCC(C)CC2)ccc1OCc1ccccc1,.,29,-14
O=C(NCCCCNC(=O)C1CCCC1)C1CCCC1,-3%,-265*,4
CCOC(=O)C1(CCc2ccccc2)CCN(Cc2cccc3nccnc23)CC1,-6%,-34,-99*
COc1ccc2cc(C(=O)CCC(=O)O)ccc2c1,-2%[7.66 µM],.,.
O=C1C[C@H]2C(=O)[C@@H]1[C@@H](C(=O)O)[C@H]2C(=O)O,2%[7.66 µM],.,.
COc1ccc(OCC(O)CN2CCN(c3ccc(Cl)cc3)CC2)cc1 (configuration not stated),.,26,-84*
COc1ccc(Cl)cc1S(=O)(=O)N(C)CC(=O)N1CCOCC1,.,1,2
Cc1ccc2cc(C(=O)O)c(C)nc2c1,-4%,5,-88*
COC(=O)CC[C@@H](C(=O)O)N1C(=O)c2ccccc2C1=O,6%,20,8
COC(=O)c1ccccc1N(Cc1ccccc1)S(C)(=O)=O,-1%,-10,-5
COC(=O)CNS(=O)(=O)c1ccc(C)cc1,2%,1,4
Cc1ccc(-n2cnc(N)c2C(=O)c2cccc([N+](=O)[O-])c2)cc1,.,1,4
Clc1ccc(C2[C@H]3CN(CC4CCCCC4)[C@H](c4ccccc4)C34CC2(c2ccccc2)C4)cn1 (some centres not stated),-1%,8,-210*
CC(=O)Oc1ccc2c(c1)Oc1cc(OC(C)=O)ccc1C21OC(=O)c2ccccc21,0%,-122*,-146*
COc1ccc(-c2[nH]c(-c3cccc(OC)c3)nc2SCC(=O)NCc2ccco2)cc1,0%,-11,-105*
Nc1nnc(SCC(=O)OCC(=O)Nc2ccccc2)s1,0%,.,-22
COc1ccccc1N/C=C/c1onc(C)c1[N+](=O)[O-],11µM*,1,-20
CCOc1ccc(-c2nc(C#N)c(NCC3CCCO3)o2)cc1 (configuration not stated),-2%,-1,6
SMILES,Luc counter,KCNH2 WT inh,KCNH2 3.1 block
O=C(CN1CCN(Cc2ccc(Cl)cc2)C1=O)NCCCN1CCN(c2ccc(F)cc2)CC1,4%,-116*,-97*
CC(C)CC(=O)NC(=S)Nc1ccc(N2CCOCC2)c(Cl)c1,0%,-7,-10
Cc1ccc(NC(=O)c2sc3nc(C)nc(N4CCN(c5ccccn5)CC4)c3c2C)c(C)c1,1%,-8,-70*
Cc1cc(C)c(CN2CCC(n3nccc3NC(=O)CCOc3ccccc3)CC2)cc1C,.,9,-3
Cc1csc(SCC(=O)c2c(N)n(CC(C)C)c(=O)n(C)c2=O)n1,18%,-325*,-9
COc1ccc(C(=O)N2CCOC2CNC(=O)C(=O)NCc2ccccc2)cc1 (configuration not stated),.,6,25
Cc1ccc(C)c(NC2=NS(=O)(=O)c3ccccc32)c1,-4%,5,12
O=C(O)c1cccc2c1/C(=N/Nc1ccc([N+](=O)[O-])cc1[N+](=O)[O-])c1ccccc1-2,.,5,23
CCCNC(=O)c1ccc(N2CCC3(CC2)CC(c2cccc(Br)c2)=NO3)c(NC(=O)c2c(Cl)cccc2Cl)c1,.,-20,-18
O=C(/C=C/c1ccc(Cl)cc1)Nc1ccc(N2CCCCC2)cc1,2%,8,26
COc1ccc(SC[C@H](CC(C)C)N2CCN(CCc3ccccc3)CCC2=O)cc1,.,-75*,-106*
Cc1ccc(C(=O)NCC(c2ccco2)N2CCCCC2)s1 (configuration not stated),.,15,-71*
CC1CCC(NC(=O)CCS(=O)(=O)c2ccc3c(c2)NC(=O)C(C)S3)CC1 (configuration not stated),.,3,4
O=C1CC(c2ccccc2)(c2ccccc2)c2ccccc21,.,-95*,-103*
COc1ccc(-c2cc(CCC(=O)N3CCN(c4cc(C)ccc4C)CC3)on2)cc1,.,-9,9
Cc1ccc(NC(=O)NCC2CCN(Cc3cccc(Cl)c3)CC2)cc1Cl,-3%,5,?
COc1ccc(/C=N\NC(=O)c2cc(O)c(O)c(O)c2)cc1COc1ccc(C(=O)OCC(C)C)cc1,.,0,4
Cc1oc(-c2ccc(Cl)cc2)nc1CN1CCC(C(=O)N2CCc3ccccc3C2)CC1,-1%,?,-78*
Cc1ccc(C(=O)ON=C2CCN(c3ccc([N+](=O)[O-])cc3)CC2)cc1,-6%,-109*,-103*
COC(=O)c1nn(-c2ccc3c(c2)OCO3)cc1O,?,10,-8
Cc1ccc(-c2n[nH]c(=S)n2-c2ccccc2)cc1,1%,-9,6
COc1ccc(OC)c(/C=C/C(=O)N(C)CC(=O)Nc2ccc(N3CCOCC3)cc2)c1,.,-9,14
COc1ccc(OCC(O)Cn2ccnc2C)cc1 (configuration not stated),1%,13,6
O=C(Cc1c(F)cccc1Cl)Nc1ccccc1C(=O)N1CCCCC1,.,9,0
CCN1C[C@@H]2[C@@H]3C(=O)N(C)C(=O)[C@@H]3[C@](C)(C1=O)N2C(=O)c1ccc(Cl)cc1,.,-1,10
SMILES,Luc counter,KCNH2 WT inh,KCNH2 3.1 block
COC(=O)c1nnn(-c2ccc(F)c(Cl)c2)c1C(=O)OC,1%,5,-70*
Cc1ccc(NC(=O)CN(C)C(=O)c2ccc(Sc3nncn3C)c([N+](=O)[O-])c2)cc1,.,5,-17
CCN(CC)c1ccc(/C=C(/C#N)c2nc3ccc(C)cc3[nH]2)c(OC(C)C)c1,-1%,-70*,?
Cc1ccc(-n2c3nc(=O)[nH]c(=O)c-3cc3c(C)nn(-c4ccccc4)c32)c(C)c1,4%,-151*,-149*
O=C(c1ccoc1)N1CCCC(CO)(CCCc2ccccc2)C1 (configuration not stated),.,-16,-155*
CCCC(=O)Nc1cc(C(=O)O)ccc1Sc1ccccc1,12%,5,19
O=C(Cn1cnc2ccccc21)Nc1ccc2c(c1)OCCCO2,.,-8,-19
Cc1cc(NC(=O)c2ccc(Cl)cc2)n(CCOC(=O)c2ccc(Cl)cc2)n1,3%,-98*,1
O=C(O)CCC/C=C\C[C@H]1C(=O)C[C@@H](O)[C@@H]1/C=C/[C@@H](O)CCc1ccccc1,-2%,.,.
